# Data: PubChem BioAssay (Tox21)
# Values without a mark were called inactive. Records with an inconclusive call do not appear. Entries that show only a call come without a potency. Activity calls are given as the source filed them. Unless noted, calls follow the shape of the full dose curve.
# Experiments:
# [1] = Nuclear factor erythroid 2-related factor 2/antioxidant responsive element (Nrf2/ARE) small molecule agonists: qHTS cell viability counter screen in human keratinocytes (AID 1919968; active = well fitted curve in the direction sought with a large enough effect in the repeat runs; an effect the other way counts as inactive or inconclusive; also: nearly all actives have a fitted effect of over 55% in size)
# Summary of the method: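 Seed 1,500 KeratinoSens cells per well, then incubate 5 h at 37 C/5% CO2. Add compounds in DMSO and incubate 23 h. Add CellTiter-Fluor, wait 1 h and read fluorescence.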
# [2] = Nuclear factor erythroid 2-related factor 2/antioxidant responsive element (Nrf2/ARE) small molecule agonists: luciferase reporter gene qHTS assay in human keratinocytes (AID 1919969); also: nearly all actives have a fitted effect of over 35% in size
# [3] = molecular target: Gonadotropin-releasing hormone receptor (Homo sapiens) (UniProt P30968); test: Human gonadotropin-releasing hormone receptor (GnRHR) small molecule agonists, calcium flux assay in GnRHR-HEK293 cells (AID 1920063); also: nearly all actives have a fitted effect of over 35% in size; also: potency is read from the fitted curve at half-maximal effect
# Chain of Gonadotropin-releasing hormone receptor (Homo sapiens) (P30968 whole entry, looked up): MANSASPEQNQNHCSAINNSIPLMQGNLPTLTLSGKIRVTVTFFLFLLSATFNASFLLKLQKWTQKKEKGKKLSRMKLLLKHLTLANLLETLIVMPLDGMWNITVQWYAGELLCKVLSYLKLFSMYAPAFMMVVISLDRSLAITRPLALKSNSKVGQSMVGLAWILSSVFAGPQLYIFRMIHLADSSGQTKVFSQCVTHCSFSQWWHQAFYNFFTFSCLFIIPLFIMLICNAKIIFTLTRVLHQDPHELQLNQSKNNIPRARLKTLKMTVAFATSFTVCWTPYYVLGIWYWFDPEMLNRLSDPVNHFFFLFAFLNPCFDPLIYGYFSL
# Summary of the method: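 Cells: HEK293 stably expressing human GnRHR. Steps: overnight (18 h) culture, 1 h calcium dye loading at 37 C, compound addition, kinetic fluorescence read at 480/540 nm. Each compound tested at 15 concentrations in triplicate.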
# [4] = molecular target: KiSS-1 receptor (Homo sapiens) (UniProt Q969F8); test: Human kisspeptin (KISS1R) small molecule agonists, calcium flux assay in KISS1R-HEK293 cells (AID 1920064; active = well fitted curve in the direction sought with a large enough effect in the repeat runs; an effect the other way counts as inactive or inconclusive)
# Chain of KiSS-1 receptor (Homo sapiens) (Q969F8 whole entry, looked up): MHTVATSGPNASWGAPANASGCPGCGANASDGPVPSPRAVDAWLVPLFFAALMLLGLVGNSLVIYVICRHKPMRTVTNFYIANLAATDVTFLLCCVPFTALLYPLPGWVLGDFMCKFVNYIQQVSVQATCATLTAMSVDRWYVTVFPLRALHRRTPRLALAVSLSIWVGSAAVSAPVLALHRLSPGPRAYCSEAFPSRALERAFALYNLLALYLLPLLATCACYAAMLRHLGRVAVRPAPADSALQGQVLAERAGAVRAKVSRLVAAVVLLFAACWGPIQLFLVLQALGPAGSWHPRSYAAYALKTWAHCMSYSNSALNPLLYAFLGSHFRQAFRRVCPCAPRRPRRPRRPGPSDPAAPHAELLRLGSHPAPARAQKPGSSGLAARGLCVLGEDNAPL
# Summary of the method: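 Cells plated and incubated 18 h; dye added, 1 h at 37 C; compounds in DMSO pinned in; signal read at 480/540 nm every second for 3 min. Each compound tested at 15 concentrations in triplicate.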
# [5] = G protein-coupled receptor (GPCR) small molecule agonists, calcium flux assay: HEK293 wild type cell line counter screen (AID 1920065)
# Summary of the method: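 Counter-screen of the Tox21 10K library for non-specific calcium release: dye-loaded cells received compounds in DMSO and were monitored by kinetic fluorescence (480/540 nm, 3 min). Fifteen concentrations, run in triplicate.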
# [6] = p53 small molecule agonists, cell-based qHTS assay with human liver microsomes (AID 1963577);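 also: p53 response element beta-lactamase reporter cells with liver microsomes plus NADPH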
# Summary of the method: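 p53RE-bla cells; 5 h settle, 37 C/5% CO2; cpd + HLM 0.5 mg/mL + NADPH 0.5 mg/mL (final); 16 h 37 C; LiveBLAzer 2 h RT dark; fluorescence readout.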
# [7] = p53 small molecule agonists, cell-based qHTS assay with rat liver microsomes (AID 1963578)
# Summary of the method: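 Rat liver microsome activation: microsomes 0.5 mg/mL, NADPH 0.5 mg/mL final; p53RE-bla cells, 16 h 37 C; LiveBLAzer readout, 2 h RT dark.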
# [8] = p53 small molecule agonists, cell-based qHTS assay with human liver microsomes: qHTS cell viability counter screen (AID 1963579); also: nearly all actives have a fitted effect of over 45% in size
# Summary of the method: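 Luminescent CellTiter-Glo read-out, 30 min at room temperature, gauged cytotoxicity in p53RE-bla cells exposed 16 h at 37 C to DMSO-dissolved compounds with metabolic activation by human liver microsomes and NADPH, each 0.5 mg/mL final.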
# [9] = p53 small molecule agonists, cell-based qHTS assay with rat liver microsomes: qHTS cell viability counter screen (AID 1963580); also: nearly all actives have a fitted effect of over 45% in size
# Summary of the method: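 p53RE-bla HCT-116 cells (4,000/well) rested 5 h at 37 C, then given Tox21 compounds in DMSO with rat liver microsomes (0.5 mg/mL final) plus NADPH (0.5 mg/mL final) for 16 h at 37 C. Viability read by CellTiter-Glo luminescence after 30 min at room temperature.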
# [10] = p53 small molecule agonists, cell-based qHTS assay: qHTS cell viability counter screen (AID 1963581); also: nearly all actives have a fitted effect of over 45% in size
# Summary of the method: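 Cells: HCT-116 with p53 response element-driven beta-lactamase. Treatment: 16 h, 37 C, compounds in DMSO. Read: CellTiter-Glo luminescence after 30 min RT.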
# [11] = p53 small molecule agonists, cell-based qHTS assay (AID 1963582; active = well fitted activation curve with a large enough effect in the signal ratio in the repeat runs, not every such curve was filed as active; the % refers to the signal ratio)
# Summary of the method: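 Quantitative HTS in p53RE-bla cells: after a 5 h settling period, compounds delivered in DMSO were left on cells for 16 h at 37 C, and reporter induction was measured as fluorescence following 2 h substrate loading.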
# [12] = molecular target: 5-hydroxytryptamine receptor 2A (Homo sapiens) (UniProt P28223); test: 5-hydroxytryptamine receptor 2A (HTR2A) small molecule antagonists, cell-based qHTS assay (AID 1963586); also: nearly all actives have a fitted effect of over 45% in size
# Chain of 5-hydroxytryptamine receptor 2A (Homo sapiens) (P28223 whole entry, looked up): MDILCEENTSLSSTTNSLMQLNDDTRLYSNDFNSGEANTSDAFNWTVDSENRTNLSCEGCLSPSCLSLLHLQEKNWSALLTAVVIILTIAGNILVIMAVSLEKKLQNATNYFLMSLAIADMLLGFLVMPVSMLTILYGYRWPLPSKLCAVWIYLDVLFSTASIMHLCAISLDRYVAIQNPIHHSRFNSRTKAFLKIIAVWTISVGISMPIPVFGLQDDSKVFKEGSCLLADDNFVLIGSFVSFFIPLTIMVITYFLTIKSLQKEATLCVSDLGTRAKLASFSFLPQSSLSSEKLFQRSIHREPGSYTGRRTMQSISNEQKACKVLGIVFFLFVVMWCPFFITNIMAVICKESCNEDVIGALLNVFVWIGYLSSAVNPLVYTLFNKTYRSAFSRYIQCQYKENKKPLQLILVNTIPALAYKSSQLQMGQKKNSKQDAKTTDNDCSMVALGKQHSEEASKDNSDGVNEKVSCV
# Summary of the method: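 Antagonist-mode intracellular calcium assay: DOI (4 nM) added after 5 min compound pre-incubation at room temperature to dye-loaded HTR2A-CHO cells. Fluorescence followed for 3 min, sampled every second.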
# [13] = molecular target: 5-hydroxytryptamine receptor 2A (Homo sapiens) (UniProt P28223); test: 5-hydroxytryptamine receptor 2A (HTR2A) small molecule agonists, cell-based qHTS assay (AID 1963587); also: nearly all actives have a fitted effect of over 30% in size
# Summary of the method: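 HTR2A-CHO cells, plated 18 h at 37 C/5% CO2, dye-loaded 1 h at 37 C; compounds in DMSO added by pin tool (agonist mode). Intracellular calcium flux read as kinetic fluorescence on FDSS over 2 min at 1 s intervals.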
# [14] = molecular target: Muscarinic acetylcholine receptor M1 (Homo sapiens) (UniProt P11229); test: Cholinergic receptor muscarinic 1 (CHRM1) small molecule antagonists, cell-based qHTS assay (AID 1963588); also: nearly all actives have a fitted effect of over 40% in size
# Chain of Muscarinic acetylcholine receptor M1 (Homo sapiens) (P11229 whole entry, looked up): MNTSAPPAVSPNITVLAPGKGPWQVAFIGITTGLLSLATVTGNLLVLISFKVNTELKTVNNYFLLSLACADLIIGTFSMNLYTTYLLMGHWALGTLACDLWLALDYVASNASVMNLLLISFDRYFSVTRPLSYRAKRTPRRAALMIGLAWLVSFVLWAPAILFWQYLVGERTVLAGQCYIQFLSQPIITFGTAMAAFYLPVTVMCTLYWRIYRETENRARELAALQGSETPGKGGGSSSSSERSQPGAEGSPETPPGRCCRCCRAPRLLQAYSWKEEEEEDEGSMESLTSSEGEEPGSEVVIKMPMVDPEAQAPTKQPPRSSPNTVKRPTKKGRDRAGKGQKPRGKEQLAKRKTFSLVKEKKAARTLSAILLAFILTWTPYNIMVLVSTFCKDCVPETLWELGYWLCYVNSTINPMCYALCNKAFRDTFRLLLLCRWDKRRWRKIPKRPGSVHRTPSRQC
# Summary of the method: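 CHRM1-CHO calcium-flux assay, antagonist mode. Cells were seeded 18 h, dye-loaded 1 h at 37 C and given compound for 5 min at RT, then acetylcholine was added at 50nM. FDSS fluorescence was read 3 min; 15 concentrations, three runs.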
# [15] = molecular target: Muscarinic acetylcholine receptor M1 (Homo sapiens) (UniProt P11229); test: Cholinergic receptor muscarinic 1 (CHRM1) small molecule agonists, cell-based qHTS assay (AID 1963589); also: nearly all actives have a fitted effect of over 35% in size
# Summary of the method: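 Agonist-mode qHTS in CHO cells stably carrying human muscarinic M1. Intracellular calcium is tracked by fluorescence every second after compound transfer; each compound runs at 15 concentrations in three independent runs.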
# [16] = cAMP Responsive Elements (CRE) small molecule agonists, cell-based qHTS assay (AID 1963590)
# Summary of the method: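 Agonist mode qHTS in CRE-bla HEK 293T cells: compounds dosed from DMSO for 3 h at 37 C/5% CO2, followed by LiveBLAzer B/G FRET substrate for 2 h at room temperature.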
# [17] = cAMP Responsive Elements (CRE) small molecule antagonists, cell-based qHTS assay (AID 1963591; active = well fitted inhibition curve with a large enough effect in the signal ratio in the repeat runs, not every such curve was filed as active; the % refers to the signal ratio)
# Summary of the method: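 Antagonist mode: test compounds are co-incubated with the adenylyl cyclase activator NKH477 (0.25 uM final) on CRE-bla HEK293T cells for 3 h at 37 °C, followed by LiveBLAzer substrate loading.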
# [18] = molecular target: Beta-2 adrenergic receptor (Homo sapiens) (UniProt P07550); test: Adrenergic beta2 receptor (ADRB2) small molecule antagonists, cell-based qHTS assay (AID 1963592); also: series mostly up to about 92 µM; nearly all actives have a fitted effect of over 50% in size
# Chain of Beta-2 adrenergic receptor (Homo sapiens) (P07550 whole entry, looked up): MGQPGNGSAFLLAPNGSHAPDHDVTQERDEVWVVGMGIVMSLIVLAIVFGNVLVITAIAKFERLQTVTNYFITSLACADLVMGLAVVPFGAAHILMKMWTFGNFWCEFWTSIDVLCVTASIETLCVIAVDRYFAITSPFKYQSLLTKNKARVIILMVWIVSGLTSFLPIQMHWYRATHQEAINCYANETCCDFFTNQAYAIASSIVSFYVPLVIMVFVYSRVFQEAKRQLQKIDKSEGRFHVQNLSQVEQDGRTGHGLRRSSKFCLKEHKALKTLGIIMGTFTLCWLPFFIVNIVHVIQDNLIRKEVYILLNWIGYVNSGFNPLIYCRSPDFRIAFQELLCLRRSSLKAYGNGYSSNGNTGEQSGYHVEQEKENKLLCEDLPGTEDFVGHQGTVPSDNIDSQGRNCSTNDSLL
# Summary of the method: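 Cells (CHO, stable ADRB2 overexpression) incubated 18-20hr at 37C; compounds added from DMSO; agonist mix (1nM isoproterenol, 100uM IBMX, 25uM Ro-20-1724) added; 0.5hr RT; d2-cAMP and anti-cAMP-cryptate added; 1hr RT; 665/615 nm read.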
# [19] = molecular target: D(2) dopamine receptor (Homo sapiens) (UniProt P14416); test: Dopamine D2 receptor (DRD2) small molecule agonists, cell-based qHTS assay (AID 1963594); also: nearly all actives have a fitted effect of over 35% in size
# Chain of D(2) dopamine receptor (Homo sapiens) (P14416 whole entry, looked up): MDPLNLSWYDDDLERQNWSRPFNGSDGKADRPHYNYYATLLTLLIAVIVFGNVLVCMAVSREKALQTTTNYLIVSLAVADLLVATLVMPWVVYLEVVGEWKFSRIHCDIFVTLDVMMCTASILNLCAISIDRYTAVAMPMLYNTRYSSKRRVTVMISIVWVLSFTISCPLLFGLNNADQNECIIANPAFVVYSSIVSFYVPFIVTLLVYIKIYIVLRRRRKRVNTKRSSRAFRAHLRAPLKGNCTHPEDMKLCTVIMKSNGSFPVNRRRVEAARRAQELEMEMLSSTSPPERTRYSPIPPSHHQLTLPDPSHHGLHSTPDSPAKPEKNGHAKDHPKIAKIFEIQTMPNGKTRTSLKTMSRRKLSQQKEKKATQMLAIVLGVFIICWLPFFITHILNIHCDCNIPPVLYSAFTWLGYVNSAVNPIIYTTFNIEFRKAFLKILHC
# Summary of the method: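 HEK293 cells stably expressing DRD2 were cultured 24 h at 37 C, then given Ro20-1724 (0.1 mM final) and compounds for 10 min at room temperature. NKH477 (200nM) was then added for 30 min. cAMP was read by HTRF.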
# [20] = molecular target: D(2) dopamine receptor (Homo sapiens) (UniProt P14416); test: Dopamine D2 receptor (DRD2) small molecule antagonists, cell-based qHTS assay (AID 1963595; active = well fitted inhibition curve with a large enough effect in the signal ratio in the repeat runs, with a control signal flat; the % refers to the signal ratio)
# Summary of the method: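 HTRF cAMP read-out at 665 and 620 nm emission (340 nm excitation). Antagonist mode: compounds were tested against 12 nM quinpirole in DRD2-HEK293 cells, with 200 nM NKH477 raising cAMP and 0.1 mM Ro20-1724 blocking its breakdown.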
Structure (SMILES),Potency [1],Potency [2],Potency [3],outcome [4],outcome [5],Potency [6],Potency [7],Potency [8],Potency [9],Potency [10],Potency [11],Potency [12],Potency [13],Potency [14],Potency [15],Potency [16],Potency [17],Potency [18],Potency [19],Potency [20]
CCCCCOC(=O)CCC,inactive,inactive,inactive,inactive,inactive,inactive,inactive,inactive,inactive,inactive,inactive,inactive,inactive,inactive,inactive,inactive,inactive,inactive,inactive,–
O=C1O[C@@H]2[C@@H](O)[C@H](O)O[C@@H]2[C@H]1O,inactive,inactive,inactive,inactive,inactive,inactive,inactive,inactive,inactive,inactive,inactive,inactive,inactive,inactive,inactive,inactive,inactive,inactive,–,–
C=C(C)c1ccccc1,inactive,inactive,inactive,inactive,inactive,inactive,inactive,inactive,inactive,inactive,inactive,inactive,inactive,inactive,inactive,inactive,inactive,inactive,inactive,inactive
CCCC(=O)C(CC)Sc1ccoc1C (stereo not given),inactive,inactive,inactive,inactive,inactive,inactive,inactive,inactive,inactive,inactive,inactive,inactive,inactive,inactive,inactive,inactive,inactive,inactive,inactive,inactive
CCCCCCCCCCCCCC(=O)OCC(O)CO (stereo not given),inactive,inactive,inactive,inactive,inactive,inactive,inactive,inactive,inactive,inactive,inactive,inactive,inactive,inactive,inactive,inactive,inactive,inactive,inactive,inactive
CC(C)(C)NCC(O)c1cc(O)cc(O)c1 (stereo not given),inactive,inactive,268 nM (active),inactive,inactive,inactive,inactive,inactive,inactive,inactive,–,–,–,–,–,–,–,–,–,–
O=S(=O)(c1ccccc1)c1ccc(Cl)cc1,inactive,inactive,inactive,inactive,inactive,inactive,inactive,inactive,inactive,inactive,inactive,inactive,inactive,inactive,inactive,inactive,inactive,inactive,inactive,–
O=C(CCCl)NCc1ccccc1,inactive,inactive,inactive,inactive,inactive,inactive,inactive,inactive,inactive,inactive,inactive,inactive,inactive,inactive,inactive,inactive,inactive,inactive,inactive,–
Cc1cnc(C)c(C)n1,inactive,inactive,inactive,inactive,inactive,inactive,inactive,inactive,inactive,inactive,inactive,inactive,inactive,inactive,inactive,inactive,inactive,inactive,inactive,inactive
CCc1cc(S(=O)(=O)O)c2cc(C(C)C)cccc1-2,inactive,inactive,inactive,inactive,inactive,inactive,inactive,inactive,inactive,inactive,inactive,inactive,inactive,inactive,inactive,inactive,inactive,inactive,inactive,inactive
O=c1[nH]cnc2nc[nH]c12,inactive,inactive,inactive,inactive,inactive,inactive,inactive,inactive,inactive,inactive,inactive,inactive,inactive,inactive,inactive,inactive,inactive,inactive,inactive,inactive
O=C1CCCC(=O)C1,inactive,inactive,inactive,inactive,inactive,inactive,inactive,inactive,inactive,inactive,inactive,inactive,inactive,inactive,inactive,inactive,inactive,inactive,inactive,inactive
C=C(C)CCCC(C)CCO (stereo not given),inactive,inactive,inactive,inactive,inactive,inactive,inactive,inactive,inactive,inactive,inactive,inactive,inactive,inactive,inactive,inactive,inactive,inactive,inactive,inactive
